What all share (experiment): Euclidean distance of Cell Painting phenotypic profile (signed KS, 77 features) to DMSO centroid (dimensionless distance); 5 or 10 uM (library dependent); higher = stronger phenotypic change vs DMSO (phenoactivity)
Holding throughout (settings): 48 h

One assay relates to 786-O. An outline of the steps: (§1)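 Five cancer lines and a healthy fibroblast line received library compounds at 10 or 5 uM (library-dependent, 0.1% DMSO final) for 48 h. Stained cells were imaged confocally at 20X (9 fields/well). Harmony extracted 77 features, each scored as a signed Kolmogorov-Smirnov statistic against same-plate vehicle wells. Profiles were plate-position corrected, correlation-weighted and replicate-averaged at the top dose. Phenoactivity is the Euclidean distance from each profile to the median vehicle profile.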

A further assay relates to A549. An outline of the steps:
as §1

Another assay has as its system DU145. An outline of the steps:
as §1

The test system of another assay is FB. Put shortly:
as §1

A further assay deals with HEPG2. Put shortly: as §1
The subject of the next assay is OVCAR4. Put shortly: as §1

Structures can show the parent of a compound that is named as a salt.

Take `CC(=O)OC(C)OC(=O)C(C)c1ccc(-c2ccccc2)c(F)c1` (configuration not stated) [Flurbiprofen Axetil]: the Euclidean distance in the assay on 786-O turned out to be 1.28; in the assay on A549, 0.882; with DU145, 0.893; with FB, 1.57; with HEPG2 it was 1.39; in the assay on OVCAR4, 1.44.

`NC(=O)c1ncn([C@@H]2O[C@H](CO)[C@@H](O)[C@H]2O)n1` [Ribavirin]: the Euclidean distance with 786-O came to 0.706; in the assay with A549 it was 0.843; with DU145 it was 0.599; in the assay on FB, 0.808; in the assay on HEPG2, 0.875; with OVCAR4 it was 0.963.

For the molecule `C#CCC(Cc1cnc2nc(N)nc(N)c2n1)c1ccc(C(=O)N[C@@H](CCC(=O)O)C(=O)O)cc1` (some centres not stated) [Pralatrexate], the Euclidean distance with 786-O was 1.51; with A549, 2.98; with DU145, 0.922; in the assay with FB, 1.25; with HEPG2, 1.73; with OVCAR4 it was 2.44.

For the molecule `CC(C(=O)O)c1ccc2c(c1)[nH]c1ccc(Cl)cc12` (configuration not stated) [Carprofen], the Euclidean distance was 1.08 in the assay with 786-O; 0.684 in the assay with A549; 0.84 in the assay with DU145; 1.38 in the assay with FB; 0.421 in the assay with HEPG2; 1.11 with OVCAR4.

Take `CC1(C)OC[C@@H](COC(=O)CCc2ccc(OC[C@@H](O)CNCCNC(=O)N3CCOCC3)cc2)O1` [Landiolol hydrochloride]: the Euclidean distance stood at 1.18 with 786-O; 0.835 in the assay with A549; 1.25 in the assay with DU145; 1.04 in the assay on FB; 0.692 in the assay on HEPG2; 1.25 in the assay on OVCAR4.

Turning to `CCCCCCCCCCCCCCCCCC(=O)O` [Stearic acid], the Euclidean distance turned out to be 1.24 with 786-O; 1.11 in the assay on A549; 0.794 in the assay on DU145; 1.08 in the assay with FB; 0.463 with HEPG2; 0.768 in the assay with OVCAR4.

Take `COc1cccc2cc(-c3nc([C@H]4CC[C@H](C(=O)O)CC4)n4ncnc(N)c34)[nH]c12`: the Euclidean distance stood at 2.33 in the assay on 786-O; 2.18 with A549; 1.44 in the assay with DU145; 3.76 in the assay on FB; 2.92 with HEPG2; 3.56 in the assay on OVCAR4.

Regarding `CCCN1C[C@H](C)[C@@H](O)[C@](C)(O)[C@@H](CC)OC(=O)[C@H](C)[C@@H](O[C@H]2C[C@@](C)(OC)[C@@H](O)[C@H](C)O2)[C@H](C)[C@@H](O[C@@H]2O[C@H](C)C[C@H](N(C)C)[C@H]2O)[C@](C)(O)C[C@H]1C` [Gamithromycin], the Euclidean distance came to 1.26 in the assay on 786-O; 1.03 in the assay on A549; 1.98 with DU145; 1.12 in the assay on FB; 1.08 with HEPG2; 1.05 in the assay on OVCAR4.

For the molecule `Nc1nc(=O)n([C@@H]2CS[C@H](CO)O2)cc1F` [Emtricitabine], the Euclidean distance with 786-O turned out to be 1.06; in the assay with A549, 0.783; in the assay on DU145, 0.954; with FB, 0.924; with HEPG2, 0.432; in the assay with OVCAR4, 1.08.

With `CC(C)(C)Cn1c(N)nc2ccc(-c3[nH]c(C(C)(C)C)nc3-c3ccc(F)cc3)nc21`, the Euclidean distance worked out at 4.34 in the assay on 786-O; 2.69 in the assay on A549; 2.57 with DU145; 3.56 in the assay on FB; 4.51 in the assay with HEPG2; 3.76 with OVCAR4.

Turning to `CCCNS(=O)(=O)Nc1ncnc(OCCOc2ncc(Br)cn2)c1-c1ccc(Br)cc1` [Macitentan], the Euclidean distance with 786-O worked out at 1.36; with A549, 0.708; in the assay on DU145, 0.918; in the assay on FB, 0.878; in the assay on HEPG2 it was 0.806; with OVCAR4, 0.809.

Regarding `CNS(=O)(=O)Cc1ccc2[nH]cc(CCN(C)C)c2c1` [Sumatriptan Succinate], the Euclidean distance amounted to 1.54 with 786-O; 1.49 in the assay on A549; 0.753 in the assay with DU145; 1.35 in the assay on FB; 0.966 in the assay on HEPG2; 1.66 in the assay with OVCAR4.

`CC(=O)O[C@@H]1CC[C@@]2(C)[C@@H](CC[C@]3(C)[C@@H]2C(=O)C=C2[C@@H]4[C@@H](C)[C@H](C)CC[C@]4(C)CC[C@]23C)[C@@]1(C)C(=O)O`: the Euclidean distance came to 0.752 in the assay on 786-O; 0.999 in the assay with A549; 1.02 in the assay on DU145; 0.939 in the assay with FB; 0.732 with HEPG2; 0.773 in the assay with OVCAR4.

Take `Nc1n[n+]([O-])c2ccccc2[n+]1[O-]` [Tirapazamine]: the Euclidean distance with 786-O came out at 2.03; in the assay on A549, 1.01; with DU145, 0.984; in the assay on FB, 2.3; in the assay on HEPG2 it was 2.21; in the assay on OVCAR4 it was 1.52.

Take `CCCCC(F)(F)[C@@]1(O)CC[C@H]2[C@@H](CC(=O)[C@@H]2CCCCCCC(=O)O)O1` [Lubiprostone]: the Euclidean distance with 786-O worked out at 1.06; with A549, 1.09; in the assay with DU145, 1.21; in the assay on FB it was 1.29; in the assay with HEPG2 it was 0.966; in the assay with OVCAR4, 1.1.

Take `O=[N+]([O-])c1cn2c(n1)OC[C@@H](OCc1ccc(OC(F)(F)F)cc1)C2`: the Euclidean distance in the assay on 786-O was 1.49; with A549, 1.06; with DU145, 0.837; with FB, 1.12; in the assay with HEPG2, 0.872; in the assay with OVCAR4, 1.03.

As to `CC1(C)CCC(CN2CCN(c3ccc(C(=O)NS(=O)(=O)c4ccc(NCC5CCOCC5)c([N+](=O)[O-])c4)c(Oc4cnc5[nH]ccc5c4)c3)CC2)=C(c2ccc(Cl)cc2)C1`, the Euclidean distance with 786-O was found to be 2.06; in the assay with A549, 1.55; with DU145, 1.25; in the assay on FB it was 0.81; in the assay with HEPG2 it was 1.11; in the assay with OVCAR4, 1.16.

On to `COc1ccnc(C[S+]([O-])c2nc3cc(OC(F)F)ccc3[nH]2)c1OC` (configuration not stated) [Pantoprazole], for which the Euclidean distance in the assay on 786-O was found to be 1.16; in the assay with A549 it was 0.522; in the assay on DU145, 0.784; in the assay on FB it was 0.822; with HEPG2, 1.62; in the assay on OVCAR4, 1.62.

Regarding `O=C(/C=C/c1ccc(CN(CCO)CCc2c[nH]c3ccccc23)cc1)NO` [LAQ824 (Dacinostat)], the Euclidean distance in the assay with 786-O was 2.61; with A549, 4.89; with DU145, 4.56; in the assay with FB, 3.59; in the assay with HEPG2, 4.12; in the assay with OVCAR4, 3.09.

As for `NS(=O)(=O)c1cc2c(cc1Cl)N=C(CSCc1ccccc1)NS2(=O)=O` [Benzthiazide], the Euclidean distance in the assay with 786-O stood at 1.33; with A549 it was 1.17; in the assay on DU145, 1.06; with FB, 1.18; in the assay on HEPG2, 1.62; in the assay with OVCAR4, 1.62.

Take `CS(=O)(=O)c1ccc(C2=C(c3ccccc3)C(=O)OC2)cc1` [Rofecoxib]: the Euclidean distance in the assay on 786-O amounted to 1.05; with A549, 0.859; in the assay on DU145, 0.686; in the assay with FB, 0.821; in the assay with HEPG2, 0.51; in the assay with OVCAR4 it was 1.24.

In the case of `COc1cc(/C=C/C(=O)O)ccc1O` [Sodium ferulate], the Euclidean distance with 786-O was 1.56; in the assay with A549 it was 1.15; in the assay on DU145, 1.14; in the assay on FB it was 1.08; with HEPG2, 1.11; in the assay on OVCAR4 it was 1.46.

The values are drawn from the supplement of paper PMC10127200.
